# UCHL1 inh: blocks human UCHL1 ubiquitin-rhodamine cleavage; P09936; 47,000 compounds, 0.2% hits; purified UCHL1, Ub-rhodamine cleavage fluorescence; inhibition, % at 20 µM
# USP8 inh: human USP8 deubiquitinase inhibition. 47,000 compounds, 4.2% hits. inhibition, % at 20 µM. purified USP8, Ub-rhodamine cleavage fluorescence, 30 min. P40818
# USP10 block: blocks human USP10 ubiquitin-rhodamine cleavage. Q14694. purified USP10, Ub-rhodamine fluorescence, 60 min. inhibition, % at 20 µM. 47,000 compounds, 1.1% hits
# USP7 inh: blocks human USP7 ubiquitin-rhodamine cleavage. purified USP7, Ub-rhodamine cleavage fluorescence. inhibition, % at 20 µM. 47,000 compounds, 0.3% hits. AID 1645854
# An asterisk follows results filed as active. In the library only some 4.6% were active in any assay of this set; here they are far more common. Cut-off read from the data, not from the text of the source: active = inhibition above about 30%; inactive = the rest.
SMILES,UCHL1 inh,USP8 inh,USP10 block,USP7 inh
Cc1ccn2cc(-c3ccc(NC(=O)C(C)Oc4ccccc4)cc3)nc2n1 (configuration not stated),0,40*,13,8
Cc1nc(Nc2ccc(Oc3ccccc3)cc2)cc(-c2ccncc2)n1,9,-5,5,9
O=C(Nc1ccc(F)cc1)c1noc2c1CCc1sccc1-2,2,-1,1,7
COc1ccccc1-c1cc2n(n1)CCN(C(=O)NC(C)(C)C)C2,-3,2,0,-7
O=C(Nc1cccnc1)c1ncn2c1CN(CC1CC1)S(=O)(=O)c1ccccc1-2,5,-44,-3,2
Cc1nn(-c2nc3ccccc3[nH]2)c2c1C(c1cccc(F)c1)CC(=O)N2 (configuration not stated),-2,19,14,0
O=C(Nc1ccccc1-c1nc2ccccc2[nH]1)c1sc2ccccc2c1Cl,3,59*,33*,32*
Cc1cc(CC2CCN(C(=O)c3cc(=O)n(C)c(=O)n3C)CC2)ccn1,0,2,2,3
N#Cc1cccc(NC(=O)Cn2cccc(-c3nc(-c4ccccc4)no3)c2=O)c1,-29,23,-5,-22
Cc1cc2nccc(C3CCN(C(=O)COc4cccnc4)CC3)n2n1,-34,49*,-12,-99
CCn1c(Cn2cccn2)nc2cc(NC(=O)c3ccc(F)cc3)ccc21,-4,-14,-1,0
Cc1ccc(NC(=O)Nc2ccc(C)n(CC(=O)Nc3ccc(C)cc3C)c2=O)cc1,0,69*,63*,37*
COc1ccc(NC(=O)NCCN2CCc3ccccc3C2)cc1OC,2,3,-1,9
O=C1C=C(O)c2c(O)cc(O)cc2C1=O,94*,82*,79*,85*
O=C1Nc2ccccc2C2(CCN(S(=O)(=O)c3ccccn3)CC2)O1,-3,8,-2,-2
COC(=O)c1ccc(C(=O)Nc2ccc3sccc3c2)cc1,10,31*,6,8
CSc1nnc(NC(=O)c2cc(-c3cc(Cl)ccc3O)n[nH]2)s1,3,24,18,12
Cc1ccc(NC(=O)c2nnn(CC(=O)Nc3cccc(C)c3C)c2N)cc1C,3,72*,36*,27
O=C(Cn1nc2c3c4c(sc3ncn2c1=O)CCCCC4)Nc1ccc(Cl)cc1F,6,92*,15,22
O=C(Nc1cccnc1)C1c2ccccc2C(=O)N(Cc2ccccc2)C12CCCC2 (configuration not stated),0,-2,5,-58
COc1ccccc1CC(=O)Nc1cnc(-c2ccc(F)cc2)nc1,7,30*,1,2
O=C(Nc1ccccc1)Nc1ccc(F)c(-c2nnc(-c3ccccc3)o2)c1,-3,25,27,18
Cc1ccc(NC(=O)C2Nc3ccccc3S(=O)(=O)N2)cc1C (configuration not stated),0,0,0,4
COc1ccc([C@H]2CN(C)[C@@H]3CCN(C(=O)c4cc(C)nc(N)n4)C[C@H]23)cc1,3,9,-3,5
N#Cc1c(-c2ccc(F)cc2)c2c([nH]c1=O)-c1ccccc1OC2,1,65*,16,-7
SMILES,UCHL1 inh,USP8 inh,USP10 block,USP7 inh
O=C(Oc1ccccc1Br)c1ccc(Cl)c(S(=O)(=O)N2CCCCC2)c1,3,31*,9,5
COc1ccc(CNC(=O)Nc2cccc3ccccc23)cc1,27,97*,28,-26
COc1cc(NC(=O)Cn2c(=O)n(-c3ccc(CC(=O)NC4CCCC4)cc3)c(=O)c3ccccc32)cc(OC)c1,-1,63*,24,17
CC1(C)CC(=O)C2=C(C1)Nc1ccccc1NC2/C=C/c1ccccc1 (configuration not stated),-8,-30,-9,-47
COc1ccc(-n2ccc(=O)c(-c3nc(-c4ccccc4F)no3)n2)cc1OC,2,45*,-6,4
Cc1cccc(NC(=O)c2noc3c2CCc2sccc2-3)n1,10,94*,6,-6
CN1C(=O)OC2(CCN(C(=O)c3ccc(O)cc3)CC2)c2ccccc21,-1,-46,4,1
Cc1cccc(-c2nc(C(N)=O)c3[nH]c(=O)n(-c4ccccc4)c3n2)c1,-7,75*,-3,0
O=C(Cn1cc(S(=O)(=O)Cc2ccccc2)c2ccccc21)NCCC1=CCCCC1,2,-6,12,4

# Bioassay records as filed in PubChem BioAssay.
